Results published in PubChem BioAssay (Tox21).
Values joined by “and” are separate entries in the source; they are usually repeats but may differ in a detail not shown here. Equal entries are not always repeated. Inconclusive results are not listed. Entries that show only a call come without a potency. Some structures have more than one record in an assay (separate samples or runs), and their calls can disagree. Active and inactive are the calls of the source. Calls come from the whole dose curve; as a rule, active = well fitted curve in the direction sought with a large enough effect in the repeat runs; inconclusive = weak or mixed curves; inactive = no such curve, though single readings can be large; an effect the other way counts as inactive or inconclusive.

Columns and labels:
[1] = A CellTox Green Cytotoxicity Assay to monitor cytotoxicity in HEK293 cells - 40 hour (AID 1224871); conditions: CellTox Green fluorescence; series mostly up to 76.8 µM; note: nearly all actives have a fitted effect of over 45% in size
Method in brief: (§1)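 Nonlytic real-time cytotoxicity: HEK293 + CellTox Green reagent plated, 5 h preincubation, pintool compound addition (23 nL in DMSO), 37 C for 40 h, fluorescence measured at successive time points.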

[2] = qHTS RealTime-Glo MT Cell Viability Assay in HEK293 cells - 16 hour (AID 1224872); conditions: RealTime-Glo luminescence; series mostly up to 76.8 µM; note: nearly all actives have a fitted effect of over 50% in size
Method in brief: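 Assay medium contained NanoLuc luciferase plus cell-permeant prosubstrate, added with HEK293 cells at 600 cells/well. After 5 h at 37 C/5% CO2 compounds were added; plates stayed at 37 C for 40 h with serial luminescence reads.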

[3] = qHTS RealTime-Glo MT Cell Viability Assay in HepG2 cells - 8 hour (AID 1224873); conditions: RealTime-Glo luminescence; series mostly up to 76.8 µM; note: nearly all actives have a fitted effect of over 55% in size
Method in brief: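 HepG2 cells mixed with RealTime-Glo MT reagents (NanoLuc plus cell-permeant prosubstrate) were seeded at 600 cells/well, incubated 5 h at 37 C/5% CO2, then pinned with compounds in DMSO; nonlytic luminescence tracked viability during 40 h treatment.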

[4] = qHTS RealTime-Glo MT Cell Viability Assay in HEK293 cells - 40 hour (AID 1224874); conditions: RealTime-Glo luminescence; max response: stronger effect = lower value; note: nearly all actives have a fitted effect of over 50% in size
Method in brief: (§2)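 Cells were seeded together with NanoLuc luciferase and a prosubstrate that viable cells reduce to a luciferase substrate. After a 5 h incubation at 37 C/5% CO2, compounds were added and luminescence was measured repeatedly during 40 h of treatment.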

[5] = A CellTox Green Cytotoxicity Assay to monitor cytotoxicity in HEK293 cells - 24 hour (AID 1224875); conditions: CellTox Green fluorescence; series mostly up to 76.8 µM; note: nearly all actives have a fitted effect of over 45% in size
Method in brief: as §1

[6] = A CellTox Green Cytotoxicity Assay to monitor cytotoxicity in HepG2 cells - 16 hour (AID 1224876); conditions: CellTox Green fluorescence; series mostly up to 76.8 µM; note: nearly all actives have a fitted effect of over 45% in size
Method in brief: (§3)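 Read-out is fluorescence of a cyanine dye excluded from live cells that stains DNA of dead HepG2 cells, with signal proportional to cytotoxicity. Plates were read at 0, 8, 16, 24, 32 and 40 h after compound addition.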

[7] = qHTS RealTime-Glo MT Cell Viability Assay in HepG2 cells - 32 hour (AID 1224877); conditions: RealTime-Glo luminescence; series mostly up to 76.8 µM; note: nearly all actives have a fitted effect of over 55% in size
Method in brief: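 qHTS, HepG2, 600 cells/well, RealTime-Glo (NanoLuc + prosubstrate) added with cells; 5 h preincubation; DMSO compound addition; 37 C; luminescence at 0/8/16/24/32/40 h.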

[8] = A CellTox Green Cytotoxicity Assay to monitor cytotoxicity in HepG2 cells - 24 hour (AID 1224878); conditions: CellTox Green fluorescence; series mostly up to 76.8 µM; note: nearly all actives have a fitted effect of over 45% in size
Method in brief: as §3

[9] = A CellTox Green Cytotoxicity Assay to monitor cytotoxicity in HepG2 cells - 40 hour (AID 1224879); conditions: CellTox Green fluorescence; series mostly up to 76.8 µM; note: nearly all actives have a fitted effect of over 40% in size
Method in brief: as §3

[10] = qHTS RealTime-Glo MT Cell Viability Assay in HEK293 cells - 0 hour (AID 1224880); conditions: RealTime-Glo luminescence; series mostly up to 76.8 µM; note: nearly all actives have a fitted effect of over 45% in size
Method in brief: as §2
Potency is the fitted concentration of half-maximal effect.

Structure (SMILES)	Potency [1]	Potency [2]	Potency [3]	max response [4]	Potency [5]	Potency [6]	Potency [7]	Potency [8]	Potency [9]	Potency [10]	Potency [4]
NC(=S)NC(N)=S	inactive	inactive	inactive	-1.4% (inactive)	inactive	inactive	inactive	inactive	inactive	inactive	
CCOC(=O)NNc1ccc(N(CC)CC(C)O)nn1 (configuration not stated)	inactive	inactive	inactive	7.18% (inactive)	inactive	inactive	inactive	inactive	inactive	inactive	
CCCCCCCCCCOC(=O)c1ccccc1C(=O)OCCCCCCCC	inactive	inactive	inactive	1.51% (inactive)	inactive	inactive		inactive	inactive	inactive	
CCCCN(CCCC)CC(O)c1cc(Cl)cc2c1-c1ccc(Cl)cc1/C2=C/c1ccc(Cl)cc1 (configuration not stated)	inactive	inactive		-17.2% (inactive)	inactive	21.3 µM (active)		23.9 µM (active)	23.9 µM (active)	inactive	
C=CC(=O)Nc1cc2c(Nc3ccc(F)c(Cl)c3)ncnc2cc1OCCCN1CCOCC1	10.7 µM (active)	10.7 µM (active)			19 µM (active)	21.3 µM (active)		10.7 µM (active)	6.01 µM (active)		9.52 µM (active)
O=c1[nH]c2ccccc2n1CCCN1CCN(C(c2ccccc2)c2ccccc2)CC1	inactive	10.7 µM (active)			inactive			23.9 µM (active)	23.9 µM (active)	inactive	12 µM (active)
O=C(Nc1ccc2c(O)c(N=Nc3ccc(N=Nc4ccc(S(=O)(=O)O)cc4)cc3)c(S(=O)(=O)O)cc2c1)c1ccccc1	inactive	inactive		-19.7% (inactive)	inactive	inactive		inactive	inactive		
CCC(=O)C(=O)CC	inactive		inactive		inactive	inactive	inactive	inactive	inactive	inactive	
Fc1ccc(C(c2ccc(F)cc2)N2CCNCC2)cc1	inactive	inactive	inactive				inactive				
CCCC[P+](C)(CCCC)CCCC	inactive	inactive	inactive		inactive	inactive	inactive	inactive	inactive	inactive	
O=[N+]([O-])c1ccc(O)cc1C(F)(F)F	inactive	inactive	inactive		inactive	inactive		inactive		inactive	
Cc1cc(-c2ccc(N=Nc3cc(S(=O)(=O)O)c4ccccc4c3N)c(C)c2)ccc1N=Nc1cc(S(=O)(=O)O)c2ccccc2c1N	49.2 µM (active)		inactive			inactive	inactive	inactive	inactive	inactive	2.2 µM (active)
CCOC(=O)Cn1cccc1-c1nc(-c2ccc(OC)cc2)c(-c2ccc(OC)cc2)s1	inactive	inactive		-5.42% (inactive)		inactive		inactive	inactive	inactive	
O=C1NC(=O)[C@@H]2CC=CC[C@H]12	inactive	inactive	inactive		inactive	inactive	inactive	inactive		inactive	
COc1cc(S(=O)(=O)O)c(C)cc1N=Nc1c(O)ccc2cc(S(=O)(=O)O)ccc12	inactive	inactive		-10.3% (inactive)	inactive	inactive		inactive	inactive	inactive	
COC1=C(OC)C(=O)C(CCCCCCCCCCO)=C(C)C1=O	inactive	2.39 µM (active)			inactive	inactive	inactive	inactive	inactive	inactive	5.35 µM (active)
O=S(=O)(O)c1ccc(N=Nc2c(O)ccc3ccccc23)cc1	inactive	inactive				inactive		inactive	inactive	inactive	
CC(=O)OCC=C(C)C	inactive	inactive	inactive	-1.54% (inactive)			inactive			inactive	
Cc1cc(C(C#N)c2ccc(Cl)cc2)c(Cl)cc1NC(=O)c1cc(I)cc(I)c1O (configuration not stated)	inactive	inactive	inactive		inactive	inactive	inactive	inactive	inactive	inactive	
Cc1c2ccccc2c(C)c2c1ccc1ccccc12	43.6 µM (active)		inactive		49 µM (active)	inactive		inactive	inactive	inactive	43.2 µM (active) and 34.7 µM (active)
CN1CCCCC1CCN1c2ccccc2Sc2ccc(S(C)=O)cc21 (configuration not stated)	inactive	inactive	inactive		inactive	inactive	inactive			inactive	
CCc1oc2ccccc2c1C(=O)c1cc(I)c(O)c(I)c1	inactive	inactive	inactive	-23.8% (inactive)		inactive		inactive	inactive	inactive	
CC(=O)[C@H]1CC[C@H]2[C@@H]3CCC4=CC(=O)CC[C@]4(C)[C@H]3CC[C@]12C	24.4 µM (active) and 34.7 µM (active)	15.4 µM (active) and 19.5 µM (active)				inactive	inactive	inactive	54.6 µM (active) and 43.6 µM (active)	15.4 µM (active) and 19.5 µM (active)	13.7 µM (active) and 17.4 µM (active)
COCCOc1cc2cc(C(=O)NC3CCN(C(C)C)CC3)n(CC(=O)Nc3ccc(Cl)cn3)c2cn1	inactive		inactive	-25.3% (inactive)		inactive	inactive	inactive	inactive	inactive	

Structure (SMILES)	Potency [1]	Potency [2]	Potency [3]	max response [4]	Potency [5]	Potency [6]	Potency [7]	Potency [8]	Potency [9]	Potency [10]	Potency [4]
COc1c(C)c2c(c(O)c1C/C=C(\C)CCC(=O)OCCN1CCOCC1)C(=O)OC2	inactive	inactive	inactive		inactive	inactive	inactive	inactive	inactive	inactive	
CCC(C)(CCC(C)C)C(=O)[O][Sn]([CH3])([CH3])[O]C(=O)C(C)(CC)CCC(C)C (configuration not stated)	inactive		inactive	0.738% (inactive)	inactive	inactive	inactive	inactive	inactive	inactive	
O=C(O)CCN(C1(C(=O)NO)CCCC1)S(=O)(=O)c1ccc(Oc2ccc(F)cc2)cc1	inactive	inactive	inactive	9.57% (inactive)		inactive		inactive	inactive	inactive	
Clc1nnc(Cl)c2ccccc12	inactive	inactive		-4.03% (inactive)	inactive	inactive	inactive	inactive	inactive	inactive	
COc1cc(/C=C/c2ccccc2)oc(=O)c1	inactive		inactive		inactive	inactive	inactive	inactive	inactive	inactive	
CCCCCCCCCCCCOCCOCCOCCOCCOCCOCCOCCOCCOCCO	10.7 µM (active)	6.01 µM (active)			13.4 µM (active)	23.9 µM (active)		23.9 µM (active)	23.9 µM (active)	inactive	4.77 µM (active)
O=C(O)c1cccc(C(F)(F)F)c1	inactive	inactive	inactive	-0.78% (inactive)		inactive		inactive	inactive	inactive	
C=CC(=O)OCCOC(=O)C=C	43.6 µM (active)		inactive		inactive	inactive		inactive	inactive	inactive	49 µM (active)
Cc1ccc(O)c(N)c1	inactive		inactive		inactive	inactive					
COc1ccc2c(c1)c(CC(=O)OC/C=C(\C)CC/C=C(\C)CCC=C(C)C)c(C)n2C(=O)c1ccc(Cl)cc1	inactive	inactive		-0.256% (inactive)	inactive	inactive	inactive	inactive	inactive	inactive	
CCCCCCCCCCCCOC(=O)c1ccc(O)cc1	inactive	44 µM (active)	inactive		inactive	inactive	inactive	inactive	inactive	inactive	
COC(=O)Nc1nc2ccc(C(=O)c3ccccc3)cc2[nH]1	inactive		inactive		inactive	inactive		inactive	0.268 µM (active)	inactive	0.477 µM (active)
O=c1oc2cc(O)ccc2c2oc3cc(O)ccc3c12	inactive	21 µM (active)	inactive		inactive	inactive	inactive	inactive	inactive	inactive	
CC[N+](CC)(CC)CCOc1ccc(/C=C/c2ccccc2)cc1	6.01 µM (active)	inactive	inactive			inactive		inactive		inactive	
CCCC(=O)OCOC(=O)C1=C(C)NC(C)=C(C(=O)OC)C1c1cccc(Cl)c1Cl (configuration not stated)	inactive	inactive		2.11% (inactive)	inactive	inactive		inactive	inactive	9.52 µM (active)	
CCCCCCCC/C=C\CCCCCCCCN	23.9 µM (active)	21.3 µM (active)			21.3 µM (active)						
CC(C)=CCNc1ncnc2c1ncn2[C@@H]1O[C@H](CO)[C@@H](O)[C@H]1O	inactive	inactive	inactive				inactive			inactive	
CCCCCCCCCCCCCC[N+](C)(C)C		21.1 µM (active) and 6.91 µM (active)	18.8 µM (active) and 54.9 µM (active) and inactive		37.6 µM (active) and 48.9 µM (active) and 26.8 µM (active)	16.8 µM (active) and 43.6 µM (active) and 23.9 µM (active)	9.44 µM (active) and 19.5 µM (active) and 23.9 µM (active)	10.6 µM (active) and 19.5 µM (active) and 23.9 µM (active)	7.5 µM (active) and 15.5 µM (active) and 19 µM (active)	inactive	3.35 µM (active) and 4.89 µM (active) and 2.13 µM (active)
COc1ccc(-c2coc3cc(O)ccc3c2=O)cc1		inactive	inactive	-10.2% (inactive)	inactive	inactive	inactive	inactive	inactive	inactive	
CCCC1CCC(=O)CC1		inactive	inactive	11.1% (inactive)	inactive	inactive	inactive	inactive	inactive	inactive	
O=C(O)c1cc(=O)c2ccccc2o1		inactive	inactive	1.84% (inactive)	inactive	inactive	inactive	inactive	inactive	inactive	
CCCCCCCCCCC[C@@H](C[C@@H]1OC(=O)[C@H]1CCCCCC)OC(=O)[C@H](CC(C)C)NC=O		13.4 µM (active)	inactive		inactive	inactive		inactive	19 µM (active)	inactive	6.74 µM (active)
CN(C)C(=O)COC(=O)Cc1ccc(OC(=O)c2ccc(N=C(N)N)cc2)cc1		inactive	inactive	5.33% (inactive)	inactive	inactive	inactive	inactive	inactive	inactive	
